# PubChem BioAssay (NCI)
# This is part of a sample that, as a whole, favours compounds with a hit. Of some 83,000 tested, about 20% had one in any assay.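 Testing used 96-well plates and a 48-hour single-concentration exposure. Example: -40 means 40% of the starting cells died.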 Active and inactive are the calls of the source. How the source made its calls: active means growth percent below 10; inactive means the rest.
# How the values were obtained:
# Test in all cases: NCI-60 one-dose screen, 48 h (100 = growth as untreated, 0 = no growth, -100 = all killed)
# DU-145 prostate = conditions: 10 µM
# K-562 leukemia = conditions: 10 µM
# MALME-3M melanoma = conditions: 10 µM
# MDA-MB-231 breast = conditions: 10 µM
# RXF 393 renal = conditions: 10 µM
# SF-268 CNS = conditions: 10 µM
# SF-295 CNS = conditions: 10 µM
# SF-539 CNS = conditions: 10 µM
# UACC-257 melanoma = conditions: 10 µM
# M14 melanoma = conditions: 10 µM
# HCT-15 colon = conditions: 10 µM
# HT29 colon = conditions: 10 µM
# SNB-19 CNS = conditions: 10 µM
# U251 CNS = conditions: 10 µM
# PC-3 prostate = conditions: 10 µM
# SK-MEL-5 melanoma = conditions: 10 µM
# UACC-62 melanoma = system: UACC-62 melanoma
# LOX IMVI melanoma = conditions: 10 µM
# SK-MEL-28 melanoma = conditions: 10 µM
# SNB-75 CNS = conditions: 10 µM
smiles,measurement,setting,value
CC(C)=NNc1ccc([N+](=O)[O-])cc1[N+](=O)[O-],growth,DU-145 prostate,89.8% (inactive)
same,growth,K-562 leukemia,60.2% (inactive)
same,growth,MALME-3M melanoma,159% (inactive)
same,growth,MDA-MB-231 breast,82.4% (inactive)
same,growth,RXF 393 renal,109% (inactive)
same,growth,SF-268 CNS,85.1% (inactive)
same,growth,SF-295 CNS,69.8% (inactive)
same,growth,SF-539 CNS,95.6% (inactive)
same,growth,UACC-257 melanoma,101% (inactive)
same,growth,M14 melanoma,74.3% (inactive)
same,growth,HCT-15 colon,62.3% (inactive)
same,growth,HT29 colon,91.8% (inactive)
same,growth,SNB-19 CNS,98.3% (inactive)
same,growth,U251 CNS,92.9% (inactive)
same,growth,PC-3 prostate,87.3% (inactive)
same,growth,SK-MEL-5 melanoma,102% (inactive)
same,growth,UACC-62 melanoma; 10 µM unless noted,65.1% (inactive)
same,growth,LOX IMVI melanoma,77.6% (inactive)
same,growth,SK-MEL-28 melanoma,111% (inactive)
C=C1CC/C=C(\C)C(=O)C[C@@H]2[C@@H]1CC2(C)C,growth,DU-145 prostate,102% (inactive)
same,growth,K-562 leukemia,102% (inactive)
same,growth,MALME-3M melanoma,103% (inactive)
same,growth,MDA-MB-231 breast,125% (inactive)
same,growth,RXF 393 renal,55.1% (inactive)
same,growth,SF-268 CNS,99.5% (inactive)
same,growth,SF-295 CNS,108% (inactive)
same,growth,SF-539 CNS,107% (inactive)
same,growth,UACC-257 melanoma,111% (inactive)
same,growth,M14 melanoma,98.3% (inactive)
same,growth,HCT-15 colon,99% (inactive)
same,growth,HT29 colon,112% (inactive)
same,growth,SNB-19 CNS,95.7% (inactive)
same,growth,U251 CNS,100% (inactive)
same,growth,PC-3 prostate,92.6% (inactive)
same,growth,SK-MEL-5 melanoma,106% (inactive)
same,growth,UACC-62 melanoma; 10 µM,101% (inactive)
same,growth,UACC-62 melanoma; 100 µM,-99.1% (active)
same,growth,LOX IMVI melanoma,89.7% (inactive)
same,growth,SK-MEL-28 melanoma,104% (inactive)
COC(=O)/C=C\C(=O)OC,growth,DU-145 prostate,120% (inactive)
same,growth,K-562 leukemia,107% (inactive)
same,growth,MALME-3M melanoma,139% (inactive)
same,growth,MDA-MB-231 breast,104% (inactive)
same,growth,RXF 393 renal,110% (inactive)
same,growth,SF-268 CNS,113% (inactive)
same,growth,SF-295 CNS,114% (inactive)
same,growth,SF-539 CNS,103% (inactive)
same,growth,UACC-257 melanoma,106% (inactive)
same,growth,M14 melanoma,107% (inactive)
same,growth,HCT-15 colon,107% (inactive)
same,growth,HT29 colon,103% (inactive)
same,growth,SNB-19 CNS,109% (inactive)
same,growth,U251 CNS,105% (inactive)
same,growth,PC-3 prostate,93.1% (inactive)
same,growth,SK-MEL-5 melanoma,106% (inactive)
same,growth,UACC-62 melanoma; 10 µM unless noted,101% (inactive)
same,growth,LOX IMVI melanoma,102% (inactive)
same,growth,SK-MEL-28 melanoma,112% (inactive)
Cc1cc(=O)cc(C)n1-c1ccccc1,growth,DU-145 prostate,121% (inactive)
same,growth,K-562 leukemia,105% (inactive)
same,growth,MALME-3M melanoma,99.3% (inactive)
same,growth,MDA-MB-231 breast,106% (inactive)
same,growth,RXF 393 renal,104% (inactive)
same,growth,SF-268 CNS,109% (inactive)
same,growth,SF-295 CNS,96.3% (inactive)
same,growth,SF-539 CNS,102% (inactive)
same,growth,UACC-257 melanoma,106% (inactive)
same,growth,M14 melanoma,101% (inactive)
same,growth,HCT-15 colon,104% (inactive)
same,growth,HT29 colon,101% (inactive)
same,growth,SNB-19 CNS,99.8% (inactive)
same,growth,U251 CNS,101% (inactive)
same,growth,PC-3 prostate,93.6% (inactive)
same,growth,SK-MEL-5 melanoma,106% (inactive)
same,growth,UACC-62 melanoma; 10 µM unless noted,99% (inactive)
same,growth,LOX IMVI melanoma,98.9% (inactive)
same,growth,SK-MEL-28 melanoma,104% (inactive)
CCNCCCCNCCCCNCCCCNCCCCNCC,growth,DU-145 prostate,82.1% (inactive)
same,growth,K-562 leukemia,61% (inactive)
same,growth,MALME-3M melanoma,-12.6% (active)
same,growth,MDA-MB-231 breast,109% (inactive)
same,growth,RXF 393 renal,81.7% (inactive)
same,growth,SF-268 CNS,138% (inactive)
same,growth,SF-295 CNS,62.3% (inactive)
same,growth,SF-539 CNS,122% (inactive)
same,growth,UACC-257 melanoma,30.7% (inactive)
same,growth,M14 melanoma,66.9% (inactive)
same,growth,HCT-15 colon,99.1% (inactive)
same,growth,HT29 colon,72.1% (inactive)
same,growth,SNB-19 CNS,81.1% (inactive)
same,growth,PC-3 prostate,84.6% (inactive)
same,growth,SK-MEL-5 melanoma,73.8% (inactive)
same,growth,UACC-62 melanoma; 10 µM unless noted,72.8% (inactive)
same,growth,LOX IMVI melanoma,75.3% (inactive)
CCOC(=O)C1=C(C)NC(=O)NC1c1cccs1 (configuration not stated),growth,DU-145 prostate,122% (inactive)
same,growth,K-562 leukemia,103% (inactive)
same,growth,MALME-3M melanoma,110% (inactive)
same,growth,MDA-MB-231 breast,110% (inactive)
same,growth,RXF 393 renal,99.7% (inactive)
same,growth,SF-268 CNS,108% (inactive)
same,growth,SF-295 CNS,112% (inactive)
same,growth,SF-539 CNS,103% (inactive)
same,growth,UACC-257 melanoma,102% (inactive)
same,growth,M14 melanoma,111% (inactive)
same,growth,HCT-15 colon,103% (inactive)
same,growth,SNB-75 CNS,103% (inactive)
same,growth,SNB-19 CNS,113% (inactive)
same,growth,PC-3 prostate,102% (inactive)
same,growth,SK-MEL-5 melanoma,104% (inactive)
same,growth,UACC-62 melanoma; 10 µM unless noted,115% (inactive)
same,growth,LOX IMVI melanoma,101% (inactive)
same,growth,SK-MEL-28 melanoma,106% (inactive)
CC1Cc2ccccc2O1 (configuration not stated),growth,DU-145 prostate,124% (inactive)
same,growth,K-562 leukemia,117% (inactive)
same,growth,MALME-3M melanoma,126% (inactive)
same,growth,MDA-MB-231 breast,115% (inactive)
same,growth,RXF 393 renal,118% (inactive)
same,growth,SF-268 CNS,113% (inactive)
same,growth,SF-295 CNS,104% (inactive)
same,growth,SF-539 CNS,100% (inactive)
same,growth,UACC-257 melanoma,112% (inactive)
same,growth,M14 melanoma,107% (inactive)
same,growth,HCT-15 colon,99.1% (inactive)
same,growth,SNB-75 CNS,105% (inactive)
same,growth,SNB-19 CNS,117% (inactive)
same,growth,PC-3 prostate,106% (inactive)
same,growth,SK-MEL-5 melanoma,108% (inactive)
same,growth,UACC-62 melanoma; 10 µM unless noted,122% (inactive)
same,growth,LOX IMVI melanoma,97.4% (inactive)
CCCC(C)OCC(=O)O (configuration not stated),growth,DU-145 prostate,106% (inactive)
same,growth,K-562 leukemia,112% (inactive)
same,growth,MALME-3M melanoma,90.7% (inactive)
same,growth,MDA-MB-231 breast,105% (inactive)
same,growth,RXF 393 renal,96.4% (inactive)
same,growth,SF-268 CNS,99.2% (inactive)
same,growth,SF-295 CNS,98.5% (inactive)
same,growth,SF-539 CNS,102% (inactive)
same,growth,UACC-257 melanoma,90.2% (inactive)
same,growth,M14 melanoma,106% (inactive)
same,growth,HCT-15 colon,104% (inactive)
same,growth,SNB-75 CNS,85.8% (inactive)
same,growth,SNB-19 CNS,100% (inactive)
same,growth,PC-3 prostate,98.4% (inactive)
same,growth,SK-MEL-5 melanoma,99.8% (inactive)
same,growth,UACC-62 melanoma; 10 µM unless noted,110% (inactive)
same,growth,LOX IMVI melanoma,99.1% (inactive)
same,growth,SK-MEL-28 melanoma,97.9% (inactive)
